Laboratory results taken from PubChem BioAssay.
Several values for one entry are separate records, joined by “and”; a condition that tells them apart may be missing. Identical values can stand only once. Values without a mark were called inactive. Activity calls are given as the source filed them.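 Rule for the calls: active = inhibition at or above 50% relative to wild type and mutant plate controls; inactive = inhibition below 50%.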

Assay: inhibitors of Chlamydomonas gravitaxis, primary screen, whole organism, Chlamydomonas reinhardtii, WT vs cilia-less mutant, absorbance, 96-well (AID 463189);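 note: 0% = wild type cc124 cells in DMSO and 100% = ciliumless bld1 mutant cells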
Settings: OD600 absorbance, 2 days, at 10 µM, hits give high values

SMILES	inhibition
CN1C2CCC1CC(OC(c1ccccc1)c1ccccc1N)C2 (stereo not drawn)	-4.19%
COC(=O)[C@@H](N)CCCN=C(N)N[N+](=O)[O-]	-4.62%
O=C(O)Cc1cnc[nH]1	2.27%
CCCn1c(=O)c2[nH]c(C3CCCC3)nc2n(CCCOC(=O)c2ccc(S(=O)(=O)F)cc2)c1=O	0.089%
C[C@H]1C2Cc3ccc(O)cc3C1(C)CCN2CC1CC1 (stereo partly drawn)	8.28%
Clc1ccc(C(c2ccc(Cl)cc2)n2cc[n+](CC(OCc3ccc(Cl)cc3Cl)c3ccc(Cl)cc3Cl)c2)cc1 (stereo not drawn)	133% (active)
Cc1ccc(S(=O)(=O)N[C@@H](CCCCN)C(=O)CCl)cc1	5.31%
COc1ccc2c(c1)[C@@]13CCCC[C@H]1[C@@H](C2)NCC3	4.9%
CCCn1c(C)c(C(=O)c2ccc3ccccc3c2)c2ccccc21	18.5%
Cc1nccc2c1[nH]c1ccccc12	10.4%
CN1CCc2cccc(Cl)c2CC1	9.04%
COc1ccc2c(c1)C13CCCCC1C(C2)N(C)CC3 (stereo not drawn)	6.06%
C[C@]12CC[C@@H](O)CC1CC[C@@H]1[C@@H]2CC[C@]2(C)C(=O)CC[C@@H]12 (stereo partly drawn)	0.791%
NC(=NCCC[C@H](N)C(=O)O)N[N+](=O)[O-]	2.94%
O=C(O)c1cc[c]([Hg][Cl])cc1	9.04%
N#CC(C#N)=Cc1ccc([N+](=O)[O-])c(O)c1	2.16%
CC[C@@]1(O)C(=O)OCc2c1cc1n(c2=O)Cc2cc3ccccc3nc2-1	23.3%
NCCCP(=O)(O)O	13.9%
NCCc1c[nH]c2ccccc12	2.92%

SMILES	inhibition
C[C@H](N)CN1CCc2ccc(Br)cc21	-3.37%
NNCc1cccc(O)c1	-4.41%
CCCN(CCC)[C@@H]1CCc2c(F)ccc(O)c2C1	-5.24%
c1ccc(CCCN2CCN(CCOC(c3ccccc3)c3ccccc3)CC2)cc1	20%
C[C@]12N[C@H](Cc3ccccc31)c1ccccc12	-0.308%
C[N+]1(C)C2CC(OC(=O)[C@H](CO)c3ccccc3)CC1C1OC12 (stereo partly drawn)	-8.63% and 9.74%
CC(N)Cc1c[nH]c2ccc(OCc3cccs3)cc12 (stereo not drawn)	5.48%
C[C@]12CCC3C(CC[C@H]4C[C@H](O)CC[C@]34C)C1CC[C@@H]2C(=O)CO (stereo partly drawn)	4.52%
N#CC(C#N)=Cc1cc(O)c(O)c(O)c1	7.39%
C=CCN1CC[C@]23c4c5ccc(O)c4O[C@@H]2/C(=N/N=C2\CC[C@@]4(O)C6Cc7ccc(O)c8c7[C@@]4(CCN6CC=C)[C@@H]2O8)CC[C@@]3(O)C1C5	6.59%
Nc1ccncc1	14.4%
CCCN1CCC[C@@H]2Cc3nc(N)ncc3C[C@H]21	4.12%
O=C(CCCN1CCC2(CC1)C(=O)N(CCc1ccc(N=C=S)cc1)CN2c1ccccc1)c1ccc(F)cc1	2.53%
O=C(O)[C@@H]1CCN1	2.04%
O=c1[nH]oc2c1CCNC2	1.51%
COc1cc(C(O)CN)ccc1O (stereo not drawn)	2.77%
NC1CC1c1ccccc1 (stereo not drawn)	9.58%
COc1cc(C=C(C#N)C#N)cc(O)c1O	10.5%
C#CCN[C@H](C)Cc1ccccc1	20.4%
